# Measurements taken from PubChem BioAssay (NCI).
# Compounds without any hit were thinned out: in the full panel of roughly 83,000, 20% have a hit.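 Negative percent growth values reflect cell death: -40 means 40% of the cells present at the start died, and -100 means all died.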 A number with no mark means an inactive call. The source made the active and inactive calls.
# Tested on: U251 CNS
# Assay: NCI-60 one-dose screen, 48 h (100 = growth as untreated, 0 = no growth, -100 = all killed)
# Details: 10 µM
# Description: Growth inhibition of the U251 human tumor cell line is measured as a screen for anti-cancer activity. Cells are grown in 96 well plates and exposed to the test compound for 48 hours. Compounds are tested at a single concentration, which is 10^-5 M for most compounds. The reported endpoint is percent growth (GI% or GIPRCNT), where numbers from 0 - 100% represent growth inhibition, and numbers from -100% - 0 represent cell death. For example, a value of 40 represents 60% growth inhibition. A value of 0 means no net growth occurred over the course of the experiment. A value of -40 indicates 40% of cells at the beginning of the experiment died by the end of the experiment. A value of -100 means all cells are dead at the end of the experiment.
# NCI-60 Human Tumor Cell Lines Screen was performed using the standard one-dose NCI protocol, which is described in more detail at https://dtp.cancer.gov/discovery_development/nci-60/default.htm.
# Compounds with GIPRCNT values below 10 were considered active. Activity score was based on GIPRCNT using the following formula: […]
# Score is 0 for GIPRCNT values of 100 or above, 50 for GIPRCNT values of 0, and 100 for GIPRCNT values of -100.
row,SMILES,growth
1,Oc1[nH]c2cc(Cl)ccc2c1/C=c1/ccc2c(c1)N=C(c1cc(F)cc(F)c1)N=2,20.7%
2,O=C(Nc1ccc(OS(=O)(=O)c2ccccc2)cc1)C12CC3CC(CC(C3)C1)C2,34.6%
3,COc1cc(NC(=O)CCSc2nc3ccc(C)cc3c(=O)n2Cc2ccccc2)cc(OC)c1OC,44.3%
4,c1ccc2c(c1)oc1c3cccnc3ccc21,97.9%
5,COc1ccc(-c2nc3sccn3c2-c2nc3c([nH]2)C(=O)c2ccccc2C3=O)cc1,87.1%
6,CC(=O)[C@H]1CC[C@H]2[C@@H]3CCC4=CC(=O)C=C[C@]4(C)[C@H]3CC[C@]12C,95.1%
7,O=c1c2ccccc2nc(SCCN2CCCCC2)n1CCc1ccccc1,86.7%
8,CSCCCNC(=O)c1ccc2c(c1)/C(=C/c1[nH]c(C)cc1C)C(=O)N2,43.6%
9,O=C(Nc1cccc(Br)c1)c1cc(=O)[nH]c2ccccc12,91.5%
10,Cc1ccc(S(=O)(=O)Oc2ccc3c4c(c(=O)oc3c2)CCCCC4)cc1,38.7%
11,COc1cc(/C=N/NC(=O)c2ccccc2Nc2ccnc(C(F)(F)F)c2)ccc1O,106%
12,N#CCCN1C/C(=C/c2ccc(Cl)cc2)C(=O)/C(=C/c2ccc(Cl)cc2)C1,-95.3% (active)
13,CN(CCc1ccccn1)c1ccccc1,96.4%
14,COc1ccc(Cn2c(C(N)=O)cc3c2-c2nc(N)ncc2CCC3)cc1,99.3%
15,O=C1/C(=C\c2ccc(Cl)cc2)CN(C(=S)Nc2ccccc2)C/C1=C\c1ccc(Cl)cc1,-97.7% (active)
16,CC(C)N(CCNc1nc(C(Cl)(Cl)Cl)nc2cc(Cl)ccc12)C(C)C,-61.5% (active)
17,C#Cc1ccc(-n2c(/C=C/c3ccc4ccccc4n3)nc3ncccc3c2=O)cc1,-57.6% (active)
18,CCCC1(CC(=O)O)OCCc2c1[nH]c1ccccc21 (stereo not given),108%
19,O=C(Nc1cccc(-n2cc(-c3ccncc3)c(-c3cc(O)cc(Cl)c3)n2)c1)c1cc(C(F)(F)F)cc(C(F)(F)F)c1,37.2%
20,COc1cc(-c2cc(/C=C/C(=O)c3ccc(F)c(F)c3)[nH]n2)cc(OC)c1OC,41.5%

row,SMILES,growth
1,Cn1c([N+](=O)[O-])cnc1/C=C1\Oc2cc(Cl)ccc2C1=O,-9% (active)
2,S=c1[nH]ccn1-c1c(Cl)cccc1Cl,104%
3,CCCCCCCNc1nc(C=O)ncc1-c1ccc(C(F)(F)F)cc1,86.1%
4,COc1ccc(-c2nnc(-c3c(-c4ccccc4)nc4ncccn34)o2)cc1OC,101%
5,COc1cc(-c2nnc(-c3c(-c4ccc(F)cc4)nc4ccccn34)o2)cc(OC)c1OC,59.5%
6,O=C(Nc1cccc(-n2cc(-c3ccncc3)c(-c3ccc(O)c(Cl)c3)n2)c1)c1ccc(N2CCOCC2)c(C(F)(F)F)c1,-13% (active)
7,COc1cc(Cl)cc(-c2nn(-c3cccc(NC(=O)c4ccc(N5CCOCC5)c(C(F)(F)F)c4)c3)cc2-c2ccncc2)c1,32.3%
8,Cc1ccc(NC(=O)Nc2cccnc2)cc1NC(=O)Nc1cccnc1,79%
9,CNc1ccc(CSc2ccc(C)cc2)cc1,52.4%
10,Cc1occc1-c1nnc(SCC(=O)c2ccc(NC(=O)CC(C)C)cc2)o1,105%
11,CC(C)=CCc1ccc(O)c(=O)cc1C(C)C,15.5%
12,COC(=O)c1c(-c2ccccc2)csc1NC(=O)c1c(-c2ccccc2)noc1C,13.3%
13,O=C1OCC2=C1C(c1cccc(Cl)c1)c1cc3c(cc1N2CCO)OCO3 (stereo not given),17.1%
14,O=C1/C(=C\c2ccccc2)CN(C(=O)c2ccccc2)C/C1=C\c1ccccc1,-32.6% (active)
15,CC1CC(=O)OC(C)C1 (stereo not given),101%
16,Cc1cc(Cc2cc(C)c(O)c(C)c2)cc(C)c1O,49.6%
17,COc1ccc(/C=C2/CN(C(=O)c3ccccc3F)C/C(=C\c3ccc(OC)cc3)C2=O)cc1,9.44% (active)
18,CCN(CC)CCOc1nc2cc(OC)c(OC)cc2c2c1-c1ccc(OC)cc1C2=O,60%
19,COc1cc(-c2nn3c(/C=C4/C(=O)Nc5ccccc54)c(-c4ccc(C)cc4)nc3s2)cc(OC)c1OC,65.2%
20,COc1ccc(-c2nc3ccccn3c2-c2nnc(-c3cc(OC)c(OC)c(OC)c3)o2)cc1,45.8%
